BLM inh-1: blocks DNA unwinding by human BLM helicase; Potency, µM (doses to about 56.1 µM), actives largely listed as inhibitors; recombinant BLM DNA unwinding, fluorescence dequenching; actives 0.2% (n = 350,000); note: nearly all actives have a fitted effect of over 35% in size
Target sequence (P54132 whole entry, looked up): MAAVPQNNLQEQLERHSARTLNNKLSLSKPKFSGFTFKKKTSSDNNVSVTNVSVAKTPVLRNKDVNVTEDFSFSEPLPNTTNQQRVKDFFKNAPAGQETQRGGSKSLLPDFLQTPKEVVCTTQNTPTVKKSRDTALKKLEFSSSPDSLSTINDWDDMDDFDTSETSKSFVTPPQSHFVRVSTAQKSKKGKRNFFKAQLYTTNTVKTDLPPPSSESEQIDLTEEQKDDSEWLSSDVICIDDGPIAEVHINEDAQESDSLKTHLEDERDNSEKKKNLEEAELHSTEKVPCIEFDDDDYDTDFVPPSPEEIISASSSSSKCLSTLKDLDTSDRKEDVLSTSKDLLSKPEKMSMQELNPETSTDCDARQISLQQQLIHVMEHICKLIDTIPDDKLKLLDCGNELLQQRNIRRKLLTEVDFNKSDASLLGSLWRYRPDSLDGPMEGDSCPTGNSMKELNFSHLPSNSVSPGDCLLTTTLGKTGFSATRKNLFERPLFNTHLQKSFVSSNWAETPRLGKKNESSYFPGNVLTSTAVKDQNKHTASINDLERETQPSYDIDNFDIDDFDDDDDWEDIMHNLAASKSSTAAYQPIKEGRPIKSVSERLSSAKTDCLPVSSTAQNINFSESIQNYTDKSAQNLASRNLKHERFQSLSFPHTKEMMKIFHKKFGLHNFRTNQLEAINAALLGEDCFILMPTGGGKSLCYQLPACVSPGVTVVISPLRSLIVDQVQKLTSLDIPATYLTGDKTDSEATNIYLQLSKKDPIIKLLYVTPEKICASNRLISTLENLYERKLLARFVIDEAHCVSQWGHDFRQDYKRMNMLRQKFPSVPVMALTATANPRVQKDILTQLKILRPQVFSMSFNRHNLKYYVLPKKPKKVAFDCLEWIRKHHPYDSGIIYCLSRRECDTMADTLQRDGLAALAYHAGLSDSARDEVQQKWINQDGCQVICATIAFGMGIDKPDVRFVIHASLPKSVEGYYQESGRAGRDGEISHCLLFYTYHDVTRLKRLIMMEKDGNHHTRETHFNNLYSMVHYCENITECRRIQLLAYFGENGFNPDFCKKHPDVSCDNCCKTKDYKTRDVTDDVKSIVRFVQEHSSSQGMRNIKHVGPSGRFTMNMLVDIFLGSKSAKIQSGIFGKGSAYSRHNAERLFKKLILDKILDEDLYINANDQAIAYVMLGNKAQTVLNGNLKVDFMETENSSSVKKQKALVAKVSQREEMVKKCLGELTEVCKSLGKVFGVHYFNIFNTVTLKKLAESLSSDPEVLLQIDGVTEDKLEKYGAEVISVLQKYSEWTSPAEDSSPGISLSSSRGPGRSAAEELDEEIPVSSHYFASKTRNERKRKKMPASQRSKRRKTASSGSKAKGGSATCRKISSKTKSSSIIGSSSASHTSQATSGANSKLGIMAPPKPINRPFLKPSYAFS
RECQ1 inh: inhibitors of human RECQ1 DNA helicase | Potency, µM (highest dose often 57.3 µM), usual class: inhibitors | RECQ1 DNA unwinding, red fluorescence kinetic read | AID 2549 | P46063 | actives 0.54% (n = 240,000); note: nearly all actives have a fitted effect of over 30% in size
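RECQ1T1 50 nM; forked duplex (20 bp + 30-nt ss tails) 200 nM, ATP 2 mM final; pH 8.0, 2 mM MgCl2, 2.5 ug/ml poly(dI-dC); 15 min compound preincubation; discontinuous kinetic read over 2 h at RT.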
TRb-SRC2 inh: TRbeta-SRC2 interaction inhibition; AID 1469; TRbeta-SRC2 peptide binding, fluorescence polarization; receptor liganded with 1 µM T3; actives 0.065% (n = 280,000); Potency, µM (highest dose often 106 µM), most hits filed as inhibitors; note: nearly all actives have a fitted effect of over 50% in size
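Compounds were added to 0.6 uM TRb ligand-binding domain and 20 nM Texas Red-labeled SRC2 peptide in Tris buffer containing 1 uM T3, incubated 5 hr at ambient temperature, then read by fluorescence polarization.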
APE1 inh: APE1 (human) endonuclease inhibition; P27695; recombinant APE1, TAMRA/BHQ-2 abasic DNA cleavage fluorescence; Potency, µM (titrated, usually from 65.8 µM), usual class: inhibitors; actives 0.35% (n = 350,000); note: nearly all actives have a fitted effect of over 55% in size
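Readout is kinetic fluorescence (ex 525, em 598 nm) from cleavage of 50 nM TAMRA/BHQ-2 THF abasic duplex by 0.75 nM APE1, compound added 15 min beforehand at RT.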
TR SRC2 fluor cs: Texas Red fluorescence interference in TRb-SRC2 counter-screen; TRb/SRC2 Texas Red total fluorescence interference; Potency, µM (top dose mostly 106 µM); actives 0.29% (n = 280,000); AID 1479; active = well fitted curve in either direction with a large enough effect; inconclusive = small, poorly fitted or top-dose-only effect
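Human TRb ligand-binding domain at 0.6 uM with 20 nM Texas Red SRC2 peptide in Tris buffer containing 1 uM T3 and 5% DMSO, incubated with compound 5 h at ambient temperature. Total fluorescence (555/632 nm) calculated as parallel + 2 × perpendicular.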
RGS12 GoLoco inh: inhibitors of human Gai1-RGS12 GoLoco interaction (red fluorophore); Gai1:RGS12 GoLoco peptide FP, rhodamine, 10 min; actives 0.44% (n = 230,000); P63096; Potency, µM (titrated, usually from 61.6 µM), actives largely listed as inhibitors; active = well fitted inhibition curve with a large enough effect, not every such curve was filed as active; inactive = no such curve, though single readings can be large or run the other way; note: nearly all actives have a fitted effect of over 30% in size
BLM inh-2: BLM (human) helicase inhibition, confirmation; actives 40% (n = 220); Potency, µM, most hits filed as inhibitors; shares compounds with BLM inh-1; BLM DNA unwinding, fluorescence quenching, biochemical;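 note: strand separation dequenches TAMRA so unwinding raises red fluorescence; series mostly up to about 69 µM; nearly all actives have a fitted effect of over 45% in size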
Large screens that a line does not name were inactive (follow-up assays come after a bar, where shown); ! = not confirmed by another sample; [ ] = another dose, or the depositor's remark. This is a sample that favours compounds with a hit; in the whole collection about 0.9% have one here. Unless noted, calls come from the whole dose curve; as a rule, active = well fitted curve in the direction sought with a large enough effect; inconclusive = small, poorly fitted or top-dose-only effect, or another doubt; inactive = no such curve, though single readings can be large; an effect the other way counts as inactive or inconclusive.

COc1cccc(C2/C(=C(\O)c3ccc4c(c3)OCCO4)C(=O)C(=O)N2CCN(C)C)c1 (stereo unspecified)	BLM inh-1 8.91µM, APE1 inh inconclusive | BLM inh-2 inactive
O=C(CCl)Nc1ccccc1Sc1ccc(Cl)cc1	BLM inh-1 15.8µM | BLM inh-2 11.5µM
Cc1ccc(-c2nc(NC(=O)CSc3cc(C)c4ccccc4n3)ns2)cc1	BLM inh-1 6.31µM, APE1 inh inconclusive | BLM inh-2 18.2µM
CCOC(=O)/C=C1\CC(C(=O)OCC)Oc2c(OC)cccc21 (stereo unspecified)	none | BLM inh-2 inactive
Cc1ccc(-c2nn3c(C)nnc3s2)cc1NC(=O)c1ccc(Br)o1	none
Nc1cc(Cl)nc(C(=O)O)c1Cl	none (no result: BLM inh-1, RECQ1 inh, APE1 inh, RGS12 GoLoco inh)
CCn1ncc(Cl)c1C(=O)Nc1ccc2c(c1)CCC2	BLM inh-1 25.1µM (no result: RECQ1 inh, TRb-SRC2 inh, TR SRC2 fluor cs, RGS12 GoLoco inh) | BLM inh-2 18.2µM
CCOC(=O)CC(=O)CSc1nc2sc(C)cc2c(=O)n1Cc1ccco1	none
CCn1ncc(Br)c1C(=O)Nc1ccc(C(=O)OC(C)C)cc1	BLM inh-1 3.55µM | BLM inh-2 inconclusive
CC(C)(C)NC(=O)/C=C/c1cccc(C(F)(F)F)c1	none
CCOc1ccc(-c2nc(SCC(=O)Nc3ccc(C)c(C)c3)n3[nH]c(=O)cc3n2)cc1	BLM inh-1 14.1µM (no result: RECQ1 inh, APE1 inh, RGS12 GoLoco inh) | BLM inh-2 18.2µM
Nc1c(C(=O)NC2CC2)sc2nc3c(c(-c4ccco4)c12)CC/C3=C/c1ccco1	BLM inh-1 5.62µM | BLM inh-2 inconclusive
Cc1cccc(Nc2nn3c(=O)c4cc5c(cc4nc3s2)OCO5)c1	BLM inh-1 11.2µM (no result: RECQ1 inh, APE1 inh, RGS12 GoLoco inh) | BLM inh-2 10.2µM
COc1ccccc1CNc1nc(-c2ccc(C(=O)N(C)C)cc2)nc2ccccc12	none (no result: TRb-SRC2 inh, TR SRC2 fluor cs)
Cn1c(SCC(=O)Nc2ccc3nc(SCC(=O)NC4CC4)sc3c2)nnc1-c1ccccc1	none
O=C(CSc1ncc2c(n1)-c1ccccc1N(Cc1ccc(Cl)cc1)S2(=O)=O)c1ccccc1	none (no result: RECQ1 inh, APE1 inh, RGS12 GoLoco inh)
Cc1ccccc1Nc1cc2ccccc2c(=O)[nH]1	BLM inh-1 28.2µM, TRb-SRC2 inh inconclusive | BLM inh-2 inconclusive
Cc1ccc2c(c1)sc(C)[n+]2CCCS(=O)(=O)[O-]	none
CC(=O)N1CCCc2cc(S(=O)(=O)CCC(=O)N3CCN(c4cccc(C)c4)C(C)C3)ccc21 (stereo unspecified)	APE1 inh inconclusive
Cc1ccc(NC(=O)CSc2nc(-c3ccc(C(C)(C)C)cc3)nc3cc(=O)[nH]n23)cc1C	none (no result: RECQ1 inh, APE1 inh, RGS12 GoLoco inh)
COc1cc(NCCCC(C)N)c2ncccc2c1 (stereo unspecified)	BLM inh-1 35.5µM!, RECQ1 inh inconclusive, TRb-SRC2 inh 28.2µM, APE1 inh inconclusive, TR SRC2 fluor cs 44.7µM[fluorescent], RGS12 GoLoco inh 28.2µM | BLM inh-2 inactive
Cc1c(NC(=O)/C(C#N)=C/c2ccccc2)c(=O)n(-c2ccccc2)n1C	none
O=C(CSc1ccccn1)Nc1ccc2ccccc2c1	APE1 inh inconclusive
CC(C)CN(C(=O)COC(=O)c1cc2c(s1)CCC2)C1CCS(=O)(=O)C1 (stereo unspecified)	BLM inh-1 25.1µM, RECQ1 inh inconclusive, APE1 inh 12.6µM | BLM inh-2 inconclusive
O=C(CSc1n[nH]c(=O)[nH]c1=O)Nc1ccc2c(c1)C(=O)c1ccccc1C2=O	BLM inh-1 12.6µM, APE1 inh inconclusive | BLM inh-2 16.2µM
CCc1nnc(NS(=O)(=O)c2ccc(N/C=C/C(=O)c3ccc(OC)cc3)cc2)s1	none
CCCCN1Cc2c(nc3cc(-c4ccco4)[nH]n3c2=O)C1=O	BLM inh-1 17.8µM | BLM inh-2 inactive
N#Cc1c2nc3ccccc3nc2n2cc(NC(=O)c3ccc(F)cc3)ccc12	BLM inh-1 12.6µM | BLM inh-2 7.25µM
O=C1C(Cl)=C(NCCN2CCOCC2)C(=O)c2ncccc21	BLM inh-1 5.01µM, RECQ1 inh inconclusive, TRb-SRC2 inh inconclusive, APE1 inh inconclusive | BLM inh-2 5.76µM
CCNc1cc(N2CCN(C3CCCCC3)CC2)c2noc3c2c1C(=O)c1ccccc1-3	none (no result: RECQ1 inh, APE1 inh, RGS12 GoLoco inh)
COc1ccc2c(c1)Cc1sc(NC(=O)c3cccnc3)nc1-2	BLM inh-1 17.8µM, APE1 inh inconclusive | BLM inh-2 inconclusive
COc1ccccc1CNC(=O)/C=C/c1ccc(Br)o1	BLM inh-1 10µM | BLM inh-2 inactive
Cc1ccc(NC(=O)c2cnccn2)cc1S(=O)(=O)N(C)C	none
CC(=O)NC(CCC(=O)O)C(=O)O (stereo unspecified)	none
CSc1ccc(-c2nnn(CC(=O)Nc3sc4c(c3C#N)CCC(C(C)(C)C)C4)n2)cc1 (stereo unspecified)	none (no result: RECQ1 inh, APE1 inh, RGS12 GoLoco inh)
CC(C)(C)C1CCc2c(sc(NC(=O)c3ccncc3)c2C(=O)Nc2ccccc2Cl)C1 (stereo unspecified)	none (no result: RECQ1 inh, APE1 inh, RGS12 GoLoco inh)
O=C(/C=C/c1ccc(O)c(O)c1)OCCc1ccccc1	APE1 inh inconclusive
Cc1ccc(-c2nn3c(C)nnc3s2)cc1NC(=O)c1ccc(-c2ccc(Cl)cc2Cl)o1	BLM inh-1 11.2µM | BLM inh-2 7.25µM
CCC(CNc1cc(OC)cc2cccnc12)NC1CCCCC1 (stereo unspecified)	BLM inh-1 8.91µM, RECQ1 inh inconclusive, TRb-SRC2 inh inconclusive, RGS12 GoLoco inh 28.2µM | BLM inh-2 inactive
CCOc1ccc(-c2nc(SCC(=O)Nc3cc(F)ccc3F)n3[nH]c(=O)cc3n2)cc1	BLM inh-1 10µM (no result: RECQ1 inh, APE1 inh, RGS12 GoLoco inh) | BLM inh-2 11.5µM
CCOC(=O)C1CCN(c2nc3ccccc3n2CC(=O)c2ccccc2)CC1	BLM inh-1 20µM | BLM inh-2 inactive
O=C(CSc1ccccn1)Nc1ccc2c(c1)C(=O)c1ccccc1C2=O	BLM inh-1 25.1µM, APE1 inh inconclusive | BLM inh-2 inconclusive
CSC(N)=NCCCC(N)C(=O)O (stereo unspecified)	none
C=CCC1(O)CCOc2ccccc21 (stereo unspecified)	none

Source: PubChem
